Hits are enriched below; roughly 12% of the tested compounds scored in any of these assays.
L3MBTL1 block: qHTS Assay for the Inhibitors of L3MBTL1 | Potency, µM (titrated, usually from 57.1 µM), without a hit: top-dose activity, negative = inhibition, most hits filed as inhibitors | Lethal(3)malignant brain tumor-like protein 1 (Homo sapiens), Q9Y468 | 230,000 compounds, 0.66% hits | AlphaScreen L3MBTL1–H3K9me1 peptide binding; also: % is scaled to controls: 0 for no effect and ±100 for the full control effect; nearly all actives have a fitted effect of over 60% in size
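Read-out is AlphaScreen signal from streptavidin donor and nickel chelate acceptor beads (10 ug/mL final each) bridging L3MBTL1 (50 nM) and biotinylated K9-monomethylated H3(1-15) peptide (75 nM), after 30 min compound exposure at room temperature.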
G9a inh: qHTS Assay for Inhibitors of Histone Lysine Methyltransferase G9a. 350,000 compounds, 8.8% hits. Histone-lysine N-methyltransferase EHMT2 (Homo sapiens), Q96KQ7. G9a H3K9 monomethylation, AlphaScreen, 2 h. AID 504332, 2011. Potency, µM (series often up to 102 µM), for the others: at the top dose activity, negative = inhibition, usual class: inhibitors; also: % is scaled to controls: 0 for no effect and ±100 for the full control effect; nearly all actives have a fitted effect of over 75% in size
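Readings reflect AlphaScreen signal from monomethyl-H3K9 antibody detection. HMT at 20 nM; substrate b-H3K9 500 nM; cofactor SAM 20 uM; 2 h RT reaction; compounds tested as titrations in qHTS with 15 min preincubation.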
BAZ2B inh: qHTS Assay for Inhibitors of BAZ2B | Bromodomain adjacent to zinc finger domain protein 2B (Homo sapiens), Q9UIF8 | AID 504333, 2011 | AlphaScreen BAZ2B-H3K14Ac peptide displacement | 360,000 compounds, 4.4% hits | Potency, µM (top dose mostly 114 µM), without a hit: at the top dose activity change, negative = inhibition, most hits filed as inhibitors; also: % is scaled to controls: 0 for no effect and ±100 for the full control effect; nearly all actives have a fitted effect of over 60% in size
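AlphaScreen displacement of biotin-H3(5-23)K14Ac peptide (50 nM final) from BAZ2B (50 nM final) in PBS pH 7.4, 0.01% Tween-20; complex preformed 30 min RT, then compounds (top 110 uM) 30 min RT, beads 20 min dark.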
JMJD2A Tudor inh: qHTS Assay for Inhibitors of JMJD2A-Tudor Domain; Lysine-specific demethylase 4A (Homo sapiens), O75164; Potency, µM (highest dose often 114 µM), for the others: at the top dose activity change, negative = inhibition, actives largely listed as inhibitors; AlphaScreen JMJD2A-Tudor / H3K4me3 peptide binding; AID 504339, 2011; 390,000 compounds, 4.4% hits; also: % is scaled to controls: 0 for no effect and ±100 for the full control effect; nearly all actives have a fitted effect of over 50% in size
Sfp PPTase inh: qHTS Assay for Inhibitors of Bacillus subtilis Sfp phosphopantetheinyl transferase (PPTase). 4'-phosphopantetheinyl transferase ffp (Bacillus subtilis), Q9F4F7. Biochemical Sfp PPTase activity, qHTS. Potency, µM, for inactives: largest response in the series, negative = inhibition, usual class: inhibitors. 310,000 compounds, 3.5% hits. AID 1490, 2009;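 also: the enzyme is Sfp with the accession as filed and its product quenches rhodamine fluorescence; 0% = enzyme reaction without inhibitor and -100% = no enzyme wells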
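Compounds were incubated with enzyme (final 15 nM) for 15 min at room temperature before substrate addition started the reaction. Fluorescence at 525 nm excitation, 598 nm emission was recorded immediately and after 30 minutes.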
HP1b chromo inh: HTS for Inhibitors of HP1-beta Chromodomain Interactions with Methylated Histone Tails | Chromobox protein homolog 1 (Homo sapiens), P83916 | AlphaScreen HP1-beta / biotin-H3K9me3 peptide binding | Potency, µM (doses to about 114 µM), for inactives: at the top dose activity change, negative = inhibition, hits mostly inhibitors | 390,000 compounds, 0.56% hits; also: nearly all actives have a fitted effect of over 70% in size
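Compound inhibition of the preformed complex between 50 nM HP1-beta and 50 nM biotinylated H3K9me3 peptide was read by AlphaScreen. Buffer was PBS pH 7.4 with 0.01% Tween-20. Incubations ran 30 min at room temperature, with 10 ug/mL donor/acceptor beads.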
* hit, by the source's call; ? = inconclusive; / = no result shown; ! = not active in a repeat; [ ] = remark or other dose. Calls follow the shape of the dose curve; as a rule, active = well fitted curve in the direction sought with a large enough effect; inconclusive = small, poorly fitted or top-dose-only effect, or another doubt; inactive = no such curve, though single readings can be large; an effect the other way counts as inactive or inconclusive. Potency is read from the fitted curve at half-maximal effect.

SMILES | L3MBTL1 block | G9a inh | BAZ2B inh | JMJD2A Tudor inh | Sfp PPTase inh | HP1b chromo inh
O=C(CSc1ncn[nH]1)N1N=C(c2ccc(Cl)cc2)CC1c1ccco1 (stereo not given) | -6% | ? | 14% | -29% | ? | 27%
N#CC1=C(N)C(C#N)(C#N)[C@H](c2c(F)cccc2F)[C@H]2CC3(CC=C12)OCCO3 | 23% | 50µM* | -14% | -15% | -9% | 31%
CCOC(=O)Cn1c(CN2CCc3ccccc3C2)nc2c1c(=O)n(C)c(=O)n2C | 4% | 40µM* | 4% | -27% | 23% | 59%
COc1cc(Nc2nc3c(S(=O)(=O)c4ccc(C)c(C)c4)nnn3c3ccsc23)cc(OC)c1 | / | 1%[59 µM] | -15% | ? | / | 30%
O=C(CCS(=O)(=O)c1cccc2nsnc12)NC1CCCCCC1 | 3% | 40µM* | -1%[57.1 µM] | -11% | -20% | 14%
Nc1nc(SCC(=O)Nc2cccc(Oc3ccccc3)c2)n[nH]1 | -3% | 16µM* | -30% | -20% | -4% | 12%
Cc1nnc(N2CCN(C(=O)NC(C)C)CC2)c2nn(-c3ccccc3)c(C)c12 | / | 2%[59 µM] | -13% | -10% | / | 43%
CCOc1ccc(C(N)=O)cc1OC | 5% | 10%[12.7 µM] | 9% | -8% | 18% | 28%
COc1ccc(-c2nc3cnc(Oc4cccc(Cl)c4)nc3n(C3CC3)c2=O)cc1 | / | -5%[0.501 µM] | / | / | 22% | /
Cc1ccc2c(c1)N(CCCC(=O)Nc1cccc(C(F)(F)F)c1)C(=O)CO2 | / | 14%[59 µM] | -4% | 16µM*! | 15% | -16%[57 µM]
CCCOc1ccc(-c2nc3ccc(Br)cc3c(=O)o2)cc1 | / | 20%[59 µM] | 4% | -11% | / | 28%
COc1ccc2oc(=O)c(C(=O)N3CCN(c4ccc(C)cc4)CC3)cc2c1 | / | 8%[59 µM] | -17% | -12% | / | 19%
CCOc1c(Br)cc(/C=C2\N=C(C)OC2=O)cc1Br | / | 3% | -1% | -22% | 8% | 24%
CCC(COC)NC(=O)CCc1nnc(Cc2c[nH]c3ccccc23)o1 (stereo not given) | 0% | ? | -4% | 5% | -8% | 42%
CSc1nc(=S)cc(C)[nH]1 | 10% | / | 3% | 25µM* | 35µM* | ?
CCSc1ccccc1C(=O)NCc1ccc(S(N)(=O)=O)cc1 | 4% | ? | 2% | -19% | -1% | 12%
CC(C)(C)c1ccc(-c2n[nH]c(=S)n2/N=C/c2ccncc2)cc1 | -7% | 2.5µM* | -9% | ? | -3% | 7%
CC(=O)Nc1cccc(NC(=O)CSc2ccc(-c3ccco3)nn2)c1 | / | 40µM* | ? | ? | 32µM* | 17%
CCOC(=O)c1cccc(NC(=O)CSc2nnc(COc3ccccc3)n2CC)c1 | 3% | 18%[2.33 µM] | 4% | -16% | 15% | 18%
CCN(CC)S(=O)(=O)c1ccc(N=Nc2c(C)[nH]n(C(N)=S)c2=O)cc1 | 19% | ? | 5% | ? | 79µM* | -23%
COc1ccc(NC(=O)CSc2c(C)nn(-c3nnc(C)c(=O)[nH]3)c2C)cc1 | 0% | 13µM* | 32µM* | 40µM* | 50µM* | 41%
Cc1cc(NC(=O)CS(=O)(=O)c2cn(Cc3cccc(F)c3)c3ccccc23)no1 | / | 14µM* | -35% | -29% | -10% | 5%
N#Cc1ccsc1NC(=O)c1cccc([N+](=O)[O-])c1 | / | -32% | -4% | -17% | 40µM* | 7%
Cn1c(O)c(N=Nc2nc(-c3ccccc3)cs2)c2ccccc21 | -10% | ? | ? | ? | 56µM* | -17%
Cc1ccc(S(=O)(=O)Nn2c(O)c(C=C3N=c4ccccc4=N3)sc2=S)cc1 | -20% | ? | -30% | ? | -1% | -18%
CCN(CC)c1ccc(/C=N/NC(=O)c2cnccn2)cc1 | / | 56µM* | / | -15% | ? | 34%

Screening results as filed in PubChem.
